Experimental data as given in PubChem BioAssay (NCI).
Compounds without any hit were thinned out: in the full panel of roughly 79,000, 15% have a hit. No stated cut-off is given here; in the data, active means growth inhibition above about 70%; inactive means the rest.

How the values were obtained:
[1] = NCI Yeast Anticancer Drug Screen. Data for the rad50 strain (AID 155);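 further: 0% = growth of vehicle-only cultures of the same strain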; conditions: S. cerevisiae rad50 strain growth inhibition; at 50.0 µM; active compounds read high
Summary of the method: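 Cells are treated with compound, grown, and their growth is then scored against vehicle-only cultures of the same repair-deficient yeast strain.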

[2] = NCI Yeast Anticancer Drug Screen. Data for the mec2-1 strain (AID 157); conditions: S. cerevisiae mec2-1 strain, at 50.0 µM, active compounds read high
Summary of the method: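 Test agents were screened against the mec2-1 yeast strain, with defined DNA repair or cell cycle alteration. Growth was scored as inhibition against vehicle-only controls.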

[3] = NCI Yeast Anticancer Drug Screen. Data for the sgs1 mgt1 strain (AID 161);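 further: 0% = growth of cultures given vehicle only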; conditions: S. cerevisiae sgs1 mgt1 strain, at 50.0 µM, active compounds read high
Summary of the method: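 Inhibition of yeast growth, normalised to vehicle-treated controls, is reported for a strain bearing genetic alterations in DNA damage repair.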

[4] = NCI Yeast Anticancer Drug Screen. Data for the cln2 rad14 strain (AID 165);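 further: 0% = growth equal to vehicle treated cultures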; conditions: S. cerevisiae cln2 rad14 strain, at 50.0 µM, active compounds read high
Summary of the method: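 Growth of compound-exposed yeast (cln2 rad14 genotype) measured and expressed as inhibition relative to vehicle.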

[5] = NCI Yeast Anticancer Drug Screen. Data for the bub3 strain (AID 167); conditions: S. cerevisiae bub3 mutant strain, at 50.0 µM, active compounds read high
Summary of the method: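 Part of a panel of yeast mutants defective in DNA damage repair or cell cycle regulation. Each strain is grown with compound, and inhibition is calculated relative to solvent-treated cultures.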

[6] = NCI Yeast Anticancer Drug Screen. Data for the mlh1 rad18 strain (AID 175); conditions: S. cerevisiae mlh1 rad18 strain growth inhibition; at 50.0 µM; active compounds read high
Summary of the method: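 In this whole-cell yeast screen, a strain with altered DNA damage repair is challenged with compound, and its growth is measured against matched vehicle-treated controls.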

Measured: growth inhibition

CCC(C)NC(=O)Nc1ccccc1 (stereo unspecified)
inactive: [1] 13.3% | [2] 8.95% | [3] -0.65% | [4] 3.9% | [5] -2.45% | [6] 6.35%

BrCCCCCBr
inactive: [1] 12.4% | [2] 6.3% | [3] 1.5% | [4] -48.5% | [5] -5.45% | [6] 15.6%

O=c1[nH]c(Nc2cccc(CO)c2)nc2nc[nH]c12
inactive: [1] 5.35% | [2] -11% | [3] -25.8% | [4] 0.9% | [5] -15.7% | [6] -26.4%

Nc1ccc(N=Nc2ccccc2)c(N)c1
inactive: [1] 29.5% | [2] 19.6% | [3] 27% | [4] -52.1% | [5] 8.55% | [6] 28.6%

CC(C)=C(OC(=O)c1ccccc1)C(C)(CC(C)(C)C)C(C)(C)C (stereo unspecified)
inactive: [1] 13.1% | [2] -55.3% | [3] -10.3% | [4] -100% | [5] -26.5% | [6] 19.4%

CC(SC(=S)SC(C)C(=O)O)C(=O)O (stereo unspecified)
inactive: [1] 6% | [2] 15.3% | [3] 22.3% | [4] 44% | [5] -6.1% | [6] 15.3%

CC(C)=CCCc1cc(-c2cc(CCC=C(C)C)nc(N)n2)nc(N)n1
inactive: [1] 3.5% | [2] -10.9% | [3] -3.2% | [4] -7.1% | [5] -22.9% | [6] 15.1%

N#CC(=Nc1ccccc1N(C(=O)c1ccccc1)C(=O)c1ccccc1)c1ccccc1
inactive: [1] -21.3% | [2] -19.4% | [3] -30.4% | [4] 2.95% | [5] -51.5% | [6] -38.4%

CC(C)(C)c1nc2c(o1)C(=Nc1ccc(F)cc1)c1ccccc1C2=O
inactive: [1] 8.6% | [2] 3.15% | [3] 14.7% | [4] 38.1% | [5] 0.65% | [6] -2.5%

CCN(C=O)c1ccccc1
inactive: [1] 15.7% | [2] -7.55% | [3] -6.95% | [4] -0.8% | [5] 5.95% | [6] 6.55%

CCOC(=O)c1nc2c([nH]1)c(=O)n(C)c(=O)n2C
inactive: [1] 28.8% | [2] 10.7% | [3] 2.3% | [4] 30.1% | [5] 9.8% | [6] 1.4%

CCOC(=O)Nc1ccccc1F
inactive: [1] 4.4% | [2] -16.1% | [3] -3.95% | [4] -6.15% | [5] 4.75% | [6] 9%

COc1ccc(OC)c(NC(=O)Nc2nccs2)c1
inactive: [1] 1.9% | [2] 42.9% | [3] 29.1% | [4] -5.25% | [5] 36.6% | [6] 32.5%

O=C(Cl)C=Cc1ccc([N+](=O)[O-])cc1 (mixture of isomers)
inactive: [1] 4.7% | [2] 6.7% | [3] -0.25% | [4] -6.65% | [5] 2.15% | [6] 1.95%

CC(C)(C)C(=O)OCCN(CCOC(=O)C(C)(C)C)C(=O)COC(=O)C(C)(C)C
inactive: [1] 31.4% | [2] -0.95% | [3] 21.1% | [4] 20.7% | [5] -3.25% | [6] 20.4%

COC(=O)C(C)CC(=O)c1ccc2ccc3cccc4ccc1c2c34 (stereo unspecified)
inactive: [1] -16.9% | [2] -18.4% | [3] -2.05% | [4] -35.4% | [5] 19.4% | [6] -4.2%

COC(=O)CCC(CCc1ccccc1)(C(C)=O)C(C)=O
inactive: [1] -2.4% | [2] -13.1% | [3] -16.5% | [4] -4.05% | [5] 19.3% | [6] 7.7%

CCN(CC)CC(O)c1cccc2cc(Cl)ccc12 (stereo unspecified)
inactive: [1] -3.25% | [2] -8.85% | [3] 28% | [4] -15.2% | [5] -2.55% | [6] -14%

COc1cc2nncc(SCc3ccc(Cl)cc3Cl)c2cc1OC
inactive: [1] 16.9% | [2] 2.9% | [3] -1.65% | [4] 23.8% | [5] 1.2% | [6] 8.25%

CN(C(=O)c1ccco1)C(=S)N1CCN(c2ccccc2)CC1
inactive: [1] -17% | [2] -1.95% | [3] -0.7% | [4] 10.2% | [5] 13.8% | [6] -13.3%

Cn1c(=O)c2[nH]c(CC3=CCCCC3)nc2n(C)c1=O
inactive: [1] -13.6% | [2] 13.1% | [3] 6.05% | [4] -8.35% | [5] 4.4% | [6] 21.6%
